# Values joined by “and” are separate entries in the source; they are usually repeats but may differ in a detail not shown here. Equal entries are not always repeated. Active and inactive are the calls of the source. Cut-off read from the data, not from the text of the source, unless noted: active = inhibition above about 80%; inactive = the rest.
# Experiments:
# [1] = compounds altering viability of human ES cells (AID 493140; call rule not given here;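 note: cells exposed to compounds for four days before counting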); conditions: human embryonic stem cell survival screen; stronger effect = higher value
# [2] = P. berghei load reduction in hepatocytes – cell-based, HepG2, luciferase luminescence, HepG2 viability, primary screen (AID 624349; in the data active = parasite load remaining mostly below about 12%, no sharp cut-off; inactive = mostly above about 10%;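 note: 100% = mean of DMSO negative control wells on the same plate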); conditions: P. berghei liver stage in HepG2, luciferase luminescence, concentration not given here; parasite load remaining: stronger effect = lower value; viability: measured here: HepG2 viability without parasites
# [3] = viability loss with induced miR-34 in A549 – imaging, A549 dox-inducible miR-34, nuclei and caspase counts, primary screen (AID 1347080;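 active = compounds whose cell count with miR-34 switched on is under 0.7 times the count with it off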); conditions: A549 miR-34 inducible, Hoechst nuclei count, 48 h
# [4] = MELAS cybrid and Rieske KO viability enhancers – cell-based, MELAS cybrids, Rieske KO mouse fibroblasts, CellTiter-Glo, primary screen (AID 1508586;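 active = mean z-score across replicates of 1.96 or higher in either the MELAS or the Rieske mutant cell line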;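 note: z relative to plate mean and SD of compound and empty wells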); conditions: low glucose
# [5] = growth inhibition, single agent or in combination, cell-based, chromothripsis tumors, cisplatin or BGB combos (AID 1671449); conditions: LFS_MB_P medulloblastoma cells;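 note: cells exposed for 96 hours; 0% = vehicle DMSO and 100% = killing by high DMSO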
# [6] = growth inhibition, single agent and combos, cell-based, chromothripsis tumors, cisplatin or BGB combos (AID 1671450); conditions: HDN33 neuroblastoma cells, stronger effect = higher value;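 note: cells exposed to compound for four days; 0% = vehicle DMSO and 100% = cell killing by high DMSO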
# [7] = growth inhibition, single agents and combos, ICB984, cell-based, cisplatin or BGB combos, synergistic combos for chromothripsis tumors (AID 1671451; call rule not given here;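 note: cells exposed for 96 hours before readout; 0% = vehicle DMSO and 100% = killing by high DMSO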); conditions: ICB984 medulloblastoma cells, drug combinations, stronger effect = higher value
# [8] = growth inhibition, single agents and combos, LFS_MB_1R, cell-based, cisplatin or BGB combos, synergistic combos for chromothripsis tumors (AID 1671452); conditions: LFS_MB_1R medulloblastoma cells, stronger effect = higher value;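 note: cells exposed for 96 hours before readout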
# [9] = growth inhibition, single agents and combos, HTB85, cell-based, BGB or cisplatin IC20 combos, synergistic combos for chromothripsis tumors (AID 1671453); conditions: HTB85 osteosarcoma cells, drug combinations, stronger effect = higher value;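 note: cells exposed for 96 hours before readout; 0% = vehicle DMSO and 100% = high DMSO killing control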
# [10] = growth inhibition, single agents and combos, CRL2098, cell-based, BGB or cisplatin IC20 combos, synergistic combos for chromothripsis tumors (AID 1671454); conditions: CRL2098 osteosarcoma cells, drug combinations, stronger effect = higher value;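 note: cells exposed for 96 h before readout; 0% = vehicle DMSO and 100% = killing by high DMSO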
# [11] = growth inhibition, single agents and combos, HD-MB03, cell-based, BGB or cisplatin IC20 combos, synergistic combos for chromothripsis tumors (AID 1671455; in the data active = inhibition above about 83%;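 note: 0% = vehicle DMSO and 100% = high DMSO as cytotoxic control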); conditions: HD-MB03 medulloblastoma cells, stronger effect = higher value
# [12] = growth inhibition, single agents and combos, UWB1.289, cell-based, BGB or cisplatin combos, synergistic combos for chromothripsis tumors (AID 1671456); conditions: UWB1.289 ovarian carcinoma cells, stronger effect = higher value;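 note: cells exposed to compound for four days; 0% = vehicle DMSO and 100% = killing by high DMSO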
# [13] = growth inhibition, single agents and combos, LFS_MB_2R, cell-based, cisplatin combos, synergistic combos for chromothripsis tumors (AID 1671457); conditions: LFS_MB_2R medulloblastoma cells, stronger effect = higher value;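 note: cells exposed to compound for four days before readout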
# [14] = growth inhibition, MDA-MB-436, cell-based, BGB or cisplatin combos, synergistic combos for chromothripsis tumors (AID 1671458; call rule not given here;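 note: cells exposed for 96 hours; 0% = vehicle DMSO and 100% = killing by high DMSO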); conditions: MDA-MB-436 breast carcinoma growth inhibition, drug combinations, stronger effect = higher value
# [15] = UWB1.289_BRCA1 ovarian cancer growth, cell-based, BGB or cisplatin combinations (AID 1671459); conditions: UWB1.289 BRCA1 ovarian carcinoma, drug combinations, stronger effect = higher value
# [16] = drug combination toxicity in non-malignant astrocytes – cell-based, BGB or cisplatin IC20 combos, cytotoxicity control for chromothriptic childhood tumor combination screen (AID 1671460); conditions: Human astrocytes, viability inhibition, drug combinations, at 0.5 µM, stronger effect = higher value;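 note: cells exposed to compounds for 96 hours before viability readout; 0% = vehicle and 100% = killing control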
# [17] = BT084 cell growth, single and combined drugs, ICGC_MB145, cisplatin and BGB IC40 combos (AID 1671461); conditions: BT084 medulloblastoma cells, drug combinations, stronger effect = higher value;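 note: cells exposed to drugs for 96 hours; 0% = vehicle DMSO and 100% = high DMSO full killing control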
# [18] = RCMB18 cell growth, single agent and combined, cisplatin and BGB IC40 combos (AID 1671462); conditions: RCMB18 medulloblastoma cells, stronger effect = higher value;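 note: cells exposed to compound for four days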
# [19] = CRL1545 cell growth, single agent and combined, cisplatin and BGB IC20 combos (AID 1671464); conditions: CRL1545 osteosarcoma cells, stronger effect = higher value;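 note: cells exposed to compound for 96 hours before readout; 0% = vehicle DMSO and 100% = high DMSO killing control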
# [20] = stronger effect = lower value, cell number ratio, induced over uninduced
# [21] = measured here: relative caspase fold change +Dox/-Dox
# [22] = measured here: total cells with miR-34 induction, stronger effect = lower value
# [23] = measured here: total cells without miR-34 induction
# [24] = MELAS cybrid survival, CellTiter-Glo 48 h, stronger effect = higher value
# [25] = Rieske KO mouse fibroblast survival, CellTiter-Glo 72 h
# [26] = measured here: combination with BGB IC40, at 0.05 µM
# [27] = measured here: with BGB IC20 combination, at 0.5 µM
# [28] = measured here: with cisplatin IC20 combination, at 0.5 µM
# [29] = measured here: combination with cisplatin, at 0.5 µM
# [30] = measured here: combination with cisplatin, at 5 µM
smiles,measurement,setting,value
Cc1cc(C(=O)NNCc2ccccc2)no1,survival,[1],3.33 (inactive)
same,parasite load remaining,[2],129% (inactive)
same,viability,[2],100%
same,fold change,[3]; [20],0.777 (inactive)
same,fold change,[3]; [21],1.27
same,cell count,[3]; [22],8090
same,cell count,[3]; [23],10400
same,z-score,[4]; [24],0.697 (inactive)
same,z-score,[4]; [25],0.109
CCCCN(Cc1ccc(C(=O)NO)cc1)C(=O)Nc1ccccc1,fold change,[3]; [20],0.983 (inactive)
same,fold change,[3]; [21],0.418
same,cell count,[3]; [22],4530
same,cell count,[3]; [23],4600
same,z-score,[4]; [24],-0.565 (inactive)
same,z-score,[4]; [25],1.2
same,inhibition,"[5]; at 0.5 µM, stronger effect = higher value",-20% (inactive) and -3.97% (inactive)
same,inhibition,"[5]; measured here: combination with BGB IC20, at 0.005 µM",-3.67% and 7.55%
same,inhibition,"[5]; measured here: combination with BGB IC40, at 0.005 µM",4.04% and -3.84%
same,inhibition,[5]; [26],40.8% and 5.09%
same,inhibition,"[5]; measured here: combination with cisplatin, at 0.5 µM, stronger effect = higher value",-30.1% and 27.1%
same,inhibition,"[5]; measured here: combination with cisplatin, at 5 µM, stronger effect = higher value",80.5% and 81.8%
same,inhibition,"[6]; BGB combo, at 5 µM",53.8% and 40.9%
same,inhibition,[6]; at 0.5 µM,23.8% (inactive) and 15.6% (inactive)
same,inhibition,"[6]; cisplatin combo, at 5 µM",52.4% and 49.4%
same,inhibition,[6]; [27],24.6% and 6.38%
same,inhibition,[6]; [28],17.1% and 28%
same,inhibition,"[6]; single agent, at 5 µM",52.1% and 51.6%
same,inhibition,"[7]; BGB IC20 combo, at 0.005 µM",-10.6% and 8.62%
same,inhibition,"[7]; BGB IC40 combo, at 0.005 µM",-48.5% and 3.88%
same,inhibition,"[7]; BGB IC40 combo, at 0.05 µM",19.3% and 30.6%
same,inhibition,[7]; at 0.5 µM,-22.3% (inactive) and 1.78% (inactive)
same,inhibition,"[7]; cisplatin combo, at 0.05 µM",16.1% and 28.6%
same,inhibition,"[7]; cisplatin combo, at 0.5 µM",-41.9% and 10.4%
same,inhibition,"[7]; cisplatin combo, at 5 µM",-6.73% and -20.8%
same,inhibition,"[7]; measured here: 5 uM single agent, at 5 µM",-6.18% and 2.93%
same,inhibition,[8]; at 0.5 µM,-0.52% (inactive) and 4.37% (inactive)
same,inhibition,[8]; [26],-26.5% and -6.78%
same,inhibition,[8]; [29],3.43% and 2.01%
same,inhibition,[8]; [30],21.2% and 8.3%
same,inhibition,[9]; at 0.5 µM,19.9% (inactive) and 9.96% (inactive)
same,inhibition,"[9]; measured here: with BGB IC20, at 0.5 µM",8.29% and 2.56%
same,inhibition,"[9]; measured here: with BGB IC20, at 5 µM",37.9% and 32.7%
same,inhibition,"[9]; measured here: with cisplatin IC20, at 0.5 µM",24.2% and 15.2%
same,inhibition,"[9]; measured here: with cisplatin IC20, at 5 µM",61.3% and 51.1%
same,inhibition,"[9]; single agent, at 5 µM",64% and 41.2%
same,inhibition,[10]; at 0.5 µM,-11.3% (inactive) and -33.3% (inactive)
same,inhibition,"[10]; measured here: combination with BGB at IC20, at 0.5 µM",5.14% and -65%
same,inhibition,"[10]; measured here: combination with cisplatin at IC20, at 0.5 µM",14.3% and -15.5%
same,inhibition,[11]; at 0.5 µM,14.8% (inactive) and 3.61% (inactive)
same,inhibition,"[11]; measured here: combo with BGB at IC20, at 0.5 µM",8.17% and 6.08%
same,inhibition,"[11]; measured here: combo with cisplatin at IC20, at 0.5 µM",19.9% and -1.69%
same,inhibition,[12]; at 0.5 µM,11.9% (inactive) and 3.45% (inactive)
same,inhibition,"[12]; measured here: inhibition with BGB combination, at 0.05 µM",1.66% and 3.63%
same,inhibition,"[12]; measured here: inhibition with cisplatin combination, at 0.05 µM",-1.43% and -3.86%
same,inhibition,[13]; at 0.5 µM,-2.85% (inactive) and 5.34% (inactive)
same,inhibition,[13]; [29],10.6% and 13.6%
same,inhibition,[13]; [30],66.3% and 45%
same,inhibition,[14]; at 0.5 µM,2.63% (inactive) and 5.38% (inactive)
same,inhibition,"[14]; measured here: BGB combination, at 0.5 µM",-2.67% and 11.6%
same,inhibition,"[14]; measured here: BGB combination, at 5 µM",10.7% and 17.3%
same,inhibition,"[14]; measured here: cisplatin combination, at 0.5 µM",0.872% and -0.512%
same,inhibition,"[14]; measured here: cisplatin combination, at 5 µM",26% and 22.1%
same,inhibition,"[15]; BGB combination, concentration series, at 5 µM",53.9% and 55%
same,inhibition,[15]; at 0.5 µM,11.3% (inactive) and 5.83% (inactive)
same,inhibition,"[15]; cisplatin combination, concentration series, at 5 µM",64.1% and 65%
same,inhibition,[16],12.4% (inactive) and -2.38% (inactive)
same,inhibition,[16]; measured here: combo with BGB IC20,32.5% and 11.7%
same,inhibition,[16]; measured here: combo with cisplatin IC20,10.7% and -23.3%
same,inhibition,[17]; at 0.5 µM,4.6% (inactive) and 18.3% (inactive)
same,inhibition,"[17]; cisplatin combination, at 0.5 µM",19.3% and 17.8%
same,inhibition,"[17]; cisplatin combination, at 5 µM",71.8% and 68.9%
same,inhibition,"[17]; measured here: BGB IC40 combination 0.05 uM, at 0.05 µM",-5.38% and 25.6%
same,inhibition,"[17]; single agent, at 5 µM",45.6% and 57.8%
same,inhibition,[18]; at 0.5 µM,12.4% (inactive) and 19.2% (inactive)
same,inhibition,"[18]; cisplatin combo, at 5 µM",43.7% and 48.5%
same,inhibition,"[18]; measured here: BGB IC40 combination, at 0.05 µM",-4.7% and 0.072%
same,inhibition,[18]; [29],39% and 19%
same,inhibition,"[18]; single agent, at 5 µM",15.2% and 39.4%
same,inhibition,[19]; at 0.5 µM,-6.16% (inactive) and 6.99% (inactive)
same,inhibition,[19]; [27],-21.4% and 15.9%
same,inhibition,[19]; [28],1.44% and 0.349%
same,inhibition,"[19]; single agent, at 0.05 µM",-0.576% and -13%
same,inhibition,"[19]; single agent, at 5 µM",32.4% and 24.1%
CC(C)(C)NCC(O)COc1ccccc1C1CCCC1 (configuration not stated),survival,[1],4.5 (inactive)
same,parasite load remaining,[2],64.8% (inactive)
same,viability,[2],78.7%
same,fold change,[3]; [20],0.898 (inactive)
same,fold change,[3]; [21],0.683
same,cell count,[3]; [22],7970
same,cell count,[3]; [23],8880
same,z-score,[4]; [24],-0.603 (inactive)
same,z-score,[4]; [25],-0.983

# — PubChem BioAssay
